# Bioassay records deposited in PubChem BioAssay by several laboratories.
# The list is not random: actives were taken first. Their share in the collection is about 1.3%.
# MEX-5 binding – C. elegans MEX-5 TCR-2 RNA binding activity | Q9XUB2 | AID 1832 | activity score (negative = inhibition of binding), % at 10 µM | MEX-5/FITC-TCR2 RNA binding, fluorescence polarization; hits give low values | 300,000 compounds, 0.38% hits;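 active = inhibition past about -25% in most replicates, and total fluorescence under double the plate's negative control median, limit read from the data; inconclusive = replicates evenly split on the limit, or fluorescence at least double controls; inactive = too little inhibition in most replicates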
# Target sequence (Q9XUB2 whole entry, looked up): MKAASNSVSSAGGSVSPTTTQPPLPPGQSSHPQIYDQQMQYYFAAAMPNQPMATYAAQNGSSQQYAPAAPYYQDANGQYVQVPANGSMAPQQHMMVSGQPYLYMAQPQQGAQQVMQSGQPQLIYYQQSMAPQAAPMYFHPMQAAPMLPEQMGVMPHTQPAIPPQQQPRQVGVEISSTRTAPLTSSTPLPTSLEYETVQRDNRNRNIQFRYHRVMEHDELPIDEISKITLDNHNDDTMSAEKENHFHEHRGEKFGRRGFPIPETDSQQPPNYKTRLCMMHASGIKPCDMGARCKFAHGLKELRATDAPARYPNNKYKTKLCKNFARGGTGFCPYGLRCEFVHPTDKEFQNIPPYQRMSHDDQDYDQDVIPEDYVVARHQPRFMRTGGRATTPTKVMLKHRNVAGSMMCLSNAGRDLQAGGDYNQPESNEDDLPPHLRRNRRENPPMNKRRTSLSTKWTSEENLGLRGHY
# MCL1-BIM inh – MCL1-BIM-BH3 interaction inhibition (human). 320,000 compounds, 0.68% hits. inhibition, % at 10.9 µM. AID 2057. GST-MCL1 / FITC-Bim-BH3 fluorescence polarization;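 active = inhibition above the mean inhibition of all tested compounds plus 3 SD, set per campaign, cut at about 40% in these data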;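 note: higher means more loss of mP so more displacement of Bim peptide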
# EBV gp42 inh – blocks Epstein-Barr virus glycoprotein 42 binding; Fluorescence polarization binding assay, mP read-out; AID 1085; Q1HVG2; inhibition, % (tested at 21.74 µM); 220,000 compounds, 0.42% hits; in the data active = inhibition above about 50%
# BCLXL inh – Bcl-xL (human) inhibition. Q07817. AID 2129. GST-Bcl-xL / FITC-Bim BH3 peptide fluorescence polarization. inhibition, % at 10.9 µM. 320,000 compounds, 0.7% hits;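 active = inhibition above the mean of all tested compounds plus 3 SD, cutoff set per campaign, cut at about 30% in these data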;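 note: inhibitors lower millipolarization by displacing the labeled peptide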
# GLD-1 TGE inh – GLD-1-TGE RNA interaction inhibition (C. elegans); Q17339; purified GLD-1 + fluorescein TGE RNA, fluorescence polarization; inhibition, % at 5.96 µM; 320,000 compounds, 0.44% hits;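 active = percent inhibition above a per-plate cutoff, the plate mean of test compounds plus 3 SD, cut at about 30% in these data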
# Bcl-xL conf – counter-screen for MCL1 inhibitors: confirmation of human Bcl-xL inhibitors; shares compounds with MCL1-BIM inh; GST-Bcl-xL / FITC-Bim BH3 peptide FP binding; inhibition, % at 10.9 µM; 1,700 compounds, 54% hits; AID 2166;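 active = inhibition above a cutoff equal to the mean inhibition of all tested compounds plus 3 SD, cut at about 30% in these data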
# MCL1 inh confirm – confirmation of human MCL1 and BIM-BH3 interaction inhibitors | AID 2168 | 1,700 compounds, 61% hits | shares compounds with MCL1-BIM inh | inhibition, % at 10.9 µM | GST-MCL1 / FITC-Bim-BH3 fluorescence polarization;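 active = inhibition above the average of all tested compounds plus 3 SD, cut at about 40% in these data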
# Hits are given with their value; 0 = inactive; ? = inconclusive; - = not tested or not shown; + = active, no number.
SMILES,MEX-5 binding,MCL1-BIM inh,EBV gp42 inh,BCLXL inh,GLD-1 TGE inh,Bcl-xL conf,MCL1 inh confirm
CN(C)C(=O)c1ccc(-n2cnc3ccccc3c2=O)cc1,0,0,0,0,0,-,-
Cc1ccc([N+](=O)[O-])cc1-c1ccc(/C=C(\C#N)c2[nH]nc(N)c2C#N)o1,-,48.6,59.6,0,0,53.7,83.6
COc1cc2c(cc1OC)C(c1ccc(-c3ccccc3Cl)o1)=NCC2,0,0,0,0,0,-,-
CCn1c2ccccc2c2cc(NC(=O)c3cc(OC)cc(OC)c3)ccc21,0,0,0,0,0,-,-
CCCCC1=CC2=CC(=O)C(C)(OC(=O)CC)C(=O)C2=CN1c1ccc(OC)cc1 (stereo unspecified),0,0,0,0,0,-,-
CCOc1cc(CNCCO)cc(Br)c1OCc1cccs1,0,0,0,0,0,-,-
Cc1cc(C(=O)N/N=C/c2ccc(-c3ccc([N+](=O)[O-])cc3C)o2)n[nH]1,0,0,-,0,0,-,-
CCC1=NN(C(=O)CCc2ccccc2O)C(O)(C(F)(F)F)C1 (stereo unspecified),0,0,0,0,0,-,-
O=C(O)/C=C/C(=O)Nc1ccc(Oc2ncnc3cc(Cl)ccc23)nc1,0,0,0,0,0,-,-
COc1ccc(C(=O)CSc2nnc(NC(=O)C3CC(=O)N(c4ccccc4C)C3)s2)cc1 (stereo unspecified),0,0,0,0,0,-,-
COc1ccc(CN2C(=O)Cc3c2nc(N)c2c(N)nc(N4CCCCC4)c(C#N)c32)cc1,0,66,0,45,0,0,0
CC(=O)OCC1=C(C(=O)O)N2C(=O)C(NC(=O)c3ccc(COc4c(C)cccc4Cl)o3)C2SC1 (stereo unspecified),0,43,0,0,0,0,51
Cc1nn(-c2ccccc2)c(Cl)c1/C=N/O,0,119.4,0,0,0,0,0
Cc1cc(C)cc(C(=O)NCC(=O)OC(C)C(=O)N(C)c2ccccc2)c1 (stereo unspecified),0,0,0,0,0,-,-
CN(C)CCN(C)Cc1c2ccccc2c(CN(C)CCN(C)C)c2ccccc12,-64,189,-,172,123,77,102
O=[n+]1c2c(n([O-])c3cc(F)c(N4CCCC4)cc31)CCCC2,?,+,101,181,145,173,+
C/C(=N\NC(=O)c1cccc(S(=O)(=O)N2CCOCC2)c1)c1ccc(O)cc1,-,0,-,0,0,-,-
CC(=O)c1cccc(-n2nnnc2SCC(=O)Nc2cc(C)on2)c1,0,0,-,0,0,-,-
O=C(Cc1ccc(S(=O)(=O)N2CCOCC2)s1)Nc1nc2c(s1)CCCC2,0,102,0,80,66,32,52
COc1ccc(CCN2CCC(Nc3nc4ccccc4n3Cc3ccc(F)cc3)CC2)cc1,0,0,0,0,0,-,-
COCCn1c(SCC(=O)N2CCCC2=O)nc2sc(C)c(C)c2c1=O,0,76,-,0,0,0,0
COc1ccc(-c2nn(-c3ccccc3)cc2/C=C/C(=O)O)cc1[N+](=O)[O-],0,0,0,0,0,-,-
COc1cccc(-n2c(SCc3cc(=O)oc4cc(O)c(O)cc34)nc3ccccc3c2=O)c1,0,51,0,0,0,0,63
COC1=CC(=O)C(O)=C(CCCCCCC/C=C/CCCCCCCC2=C(O)C(=O)C=C(OC)C2=O)C1=O,0,107,-,45,0,32,81
COc1ccc2c(c1)C(=O)N(Cc1ccccc1)C(=O)C2(C)C,0,0,-,0,0,-,-
SMILES,MEX-5 binding,MCL1-BIM inh,EBV gp42 inh,BCLXL inh,GLD-1 TGE inh,Bcl-xL conf,MCL1 inh confirm
Cc1ccc[n+](-c2[nH]c(=O)sc2/C=N/NC(=O)c2ccccc2[O-])c1,-27,75,53,44,31,39,56
CC(C)CN(C(=O)COC(=O)c1cc2c(s1)CCC2)C1CCS(=O)(=O)C1 (stereo unspecified),0,42,0,0,0,0,0
CCCc1nc(SC2CCCC2)c2c(=O)n(C)c(=O)n(C)c2n1,0,+,0,0,0,0,0
O=C(N/N=C/c1sc(=O)[nH]c1-[n+]1ccccc1)c1ccccc1[O-],0,55,0,44,0,46,64
CC(C)CN(C(=O)CCCSc1nc2ccccc2[nH]1)c1c(N)n(Cc2ccccc2)c(=O)[nH]c1=O,0,0,-,0,0,-,-
COc1ccc(OC)c(NC(=O)COC(=O)c2cc3c(s2)CCC3)c1,0,56.6,0,0,0,0,43.4
COc1ccc2ccc3c(c2c1)N=C[C@]1(O3)N(C)c2ccccc2C1(C)C,0,57,0,40,0,39,0
O=C(NCc1ccccc1)c1ccc(NC(=O)C2CCCO2)cc1 (stereo unspecified),0,0,-,0,0,-,-
CC1(C)Cc2cccc(OCC(=O)NCCc3ccc(S(N)(=O)=O)cc3)c2O1,-,195.4,-,34.9,0,0,0
CCOC(=O)CNc1ccc2c(c1)OCO2,0,176,0,154,84,0,0
O=C(Cn1nc(C(=O)O)c2ccccc2c1=O)Nc1cccc(Br)c1,0,0,-,0,0,-,-
C=CCn1c(CCNC(=O)c2cccs2)nnc1SCC(=O)c1cccc([N+](=O)[O-])c1,0,0,0,0,0,-,-
CCCCC1OC23CCCCC2C(C#N)(C#N)C1(C#N)C(=N)O3 (stereo unspecified),0,127,0,103,83,0,0
Cc1ccc(C(=O)N/C(=C\c2ccc(-c3ccccc3[N+](=O)[O-])o2)C(=O)NCCCN(C)C)cc1,-27,80,-,76,51,0,0
CCOC(=O)/C=C1/SCC(=O)N1CC(=O)Nc1cccc(F)c1,-,0,-,0,0,-,-
CNC(=O)c1ccsc1NC(=O)CN1C(=O)CCC1=O,0,155,0,144,148,0,0
C[C@@H]1O[C@@H](OC[C@@H]2O[C@H](Oc3c(-c4ccc(O)cc4)oc4cc(O)cc(O)c4c3=O)[C@@H](O)[C@H](O)[C@H]2O)[C@H](O)[C@H](O)[C@H]1O,-,-,-,-,0,-,-
CCN(CC)c1nc(C)c2c(c1C#N)CC(C)(C)OC2,0,0,0,0,0,-,-
COc1ccc(NC(=O)Nc2ccc([N+](=O)[O-])cc2)cn1,0,71,-,68,46,38,53
Cc1cccc(N2N=C(C(=O)O)CCC2=O)c1,0,0,-,0,0,-,-
CC(C)(C)OC(=O)N1CC=C2C(C#N)=C(N)C(C#N)(C#N)[C@H](c3cccnc3)[C@H]2C1,-28,67,0,53,37,45,47
CCOC(=O)/C(C#N)=C/c1c(N2CCCCCC2)nc2ccccn2c1=O,0,0,-,0,0,-,-
O=C1c2cccc3c([N+](=O)[O-])ccc(c23)C(=O)N1O,0,48,-,57,0,43,58
Nc1ccc2nc(-c3ccccc3)cnc2c1,0,119,-,99,81,121,142
CC1(C)Cc2cccc(OCC(=O)NCCc3ccccc3)c2O1,0,0,-,0,0,-,-
